Records with an inconclusive call do not appear. Where a call stands in place of a potency, no number is given. Activity calls are given as the source filed them. Calls come from the whole dose curve; as a rule, active = well fitted curve in the direction sought with a large enough effect; inconclusive = small, poorly fitted or top-dose-only effect, or another doubt; inactive = no such curve, though single readings can be large or run the other way.

Our source for the Potency values is PubChem BioAssay AID588346 (National Center for Advancing Translational Sciences (NCATS), 2011).

The assay is described as follows: qHTS Assay for Inhibitors of Histone Lysine Methyltransferase G9a: Hit Confirmation in b-rIgG Counterscreen. The following applies: AlphaScreen b-rIgG bead counterscreen, signal interference; series mostly up to 55.7 µM. The text has this:
Methylated lysines, on the N-terminal tails of histone proteins serve as epigenetic markers to recruit factors that can then modify local chromatin structure to lead to functional consequences. G9a and other members of the SUV39 family of the SET domain-containing superfamily of histone lysine methyltransferases (HMT) have been identified to specifically methylate Lys9 of histone H3 (H3K9). G9a catalyzes the mono- and di-methylation of H3K9 in mammalian euchromatic regions, where the resulting H3K9me2 is indicative of transcriptional repression. […] The inhibition of G9a will result in transcriptional activation and work synergistically with DNA methyltransferase and histone deacetylase inhibitors, to kill cancer cells. This qHTS assay for identification of G9a inhibitors is a chemiluminescence based AlphaScreen (PerkinElmer). Methylation of biotinylated-histone peptide is measured through specific antibody-based detection, in conjunction with streptavidin-coated donor and anti-IgG antibody-coated acceptor beads. The method is particularly well suited for detection of inhibitors acting by the desired histone peptide competitive mechanism and is applicable to testing other HMTs. Although AlphaScreen has significant advantages with its utility in a variety of epigenetic target assays, the primary screening data provided in this deposition should be used with caution due to the prevalence of screening artifacts. Because an AlphaScreen counterscreen is highly recommended to be run against any putative actives to eliminate non specific artifacts, this assay was used as a counterscreen. Quinn et al. A chemiluminescence-based method for identification of histone lysine methyltransferase inhibitors. Mol Biosyst 6(5): 782-8. 2010. PMID: 20567762 [2] Baell,Holloway. New substructure filters for removal of pan assay interference compounds (PAINS) from screening libraries and for their exclusion in bioassays. J Med Chem. 53(7):2719-40. 2010. PMID: 20131845 NIH Chemical Genomics Center [NCGC] NIH Molecular Libraries Probe Production Network [MLPCN] MLPCN Grant: MH084681-02 Assay Submitter (PI): Structural Genomic Consortium - Toronto, Peter Brown
Biotinylated rabbit-IgG (b-rIgG) (Santa Cruz Biotechnology, Inc., Santa Cruz, CA) was added to 1,536-well plates in a 3 uL dispense. Compounds were added in a 23 nL pin-transfer step, and plates were incubated at room temperature for 15 min. Streptavidin-coated donor and anti-rIgG acceptor AlphaScreen beads were added (1 uL) for final concentrations of 20 ug/mL each bead and 1 nM b-rIgG, and plates read on the Envision after a 15 min incubation at room temperature in the dark.
(In general: qHTS replaces the single test concentration by a dilution series.)
On to `O=C1C=C(Nc2ccc(Cl)cc2)C(=O)N1c1ccc(Cl)cc1`, for which the Potency entry was “inactive”. Next, `NC(=S)N/N=C/c1ncc(C(F)(F)F)cc1Cl`: “inactive”; `O=C(NN1C(=O)c2ccccc2NC1c1ccc([N+](=O)[O-])o1)c1ccc([N+](=O)[O-])cc1` (stereo not given): “inactive”.

Regarding `CCCC(=O)N1CCN(c2ccc(NC(=O)c3ccc([N+](=O)[O-])o3)cc2Cl)CC1`, the Potency entry was “inactive”. For `O=C(CSc1cccc[n+]1[O-])c1ccccc1Br`, the Potency entry is “inactive”. Next, `CC(C)N(CCC(=O)c1ccc2ccccc2c1)Cc1ccccc1`: “inactive”.

On to `COc1cc2c(cc1C(F)(F)F)N(C(=O)Nc1cc(F)cc(-c3cccnc3)c1)CC2`, for which the Potency result is “inactive”.

`COc1nc(Nc2nc3ccccc3c(=O)[nH]2)nc2ccc(C)cc12`: the Potency entry was “inactive”. Next, `O=C1CN(c2nc(-c3ccccc3)c3cc(Cl)ccc3n2)c2ccccc2N1`: “inactive”; `O=c1c2ccccc2nc(COc2ccccc2)n1/N=C/c1c[nH]c2ccccc12`: “inactive”. Turning to `CC(C)C(=O)NC(c1ccc(N(C)C)cc1)c1ccc2cccnc2c1O` (stereo not given), the Potency result is “inactive”. For `COc1ccccc1N1CCN(CCN2C(=O)CC3(CCCC3)CC2=O)CC1` the value was “inactive”. Next, `N=c1n(CC(=O)c2ccc([N+](=O)[O-])cc2)c2ccccc2n1Cc1ccccc1Cl`: “inactive”. Next, `COc1ccc2c(C)cc(SCC(=O)N(C)C3CCS(=O)(=O)C3)nc2c1` (stereo not given): “inactive”. As to `C/C=C/c1ccc(OCC(=O)OCC(=O)NC2CC2)c(OC)c1`, the Potency entry is “inactive”. Next, `Oc1c(N=Nc2ccccn2)ccc2ccccc12`: 11.2 µM (active); `CCCCOC(=O)Cn1c2ccc(OC)cc2c2nc3ccccc3nc21`: “inactive”.

As for `Nc1nc2ccc(Cl)cc2c2nc(-c3ccco3)nn12`, the Potency result is “inactive”. As for `CNC(=O)Oc1ccc2c(c1)[C@]1(C)CCN(C)[C@@H]1N2C`, the Potency result is “inactive”. For `Oc1ccc(Br)cc1C=Nc1ccc2c3c(cccc13)CC2` the value was “inactive”; for `O=C(N/N=C/c1ccccn1)c1cc(-c2ccc(Cl)cc2)nc2ccccc12`, “inactive”. For `CN(c1ccccc1)S(=O)(=O)c1nnc(NC(=O)c2ccccc2)s1` the value was “inactive”; for `Cc1ccc(C(C)C)c(OCc2ccc(C(=O)N/N=C/c3cccc(O)c3O)cc2)c1`, “inactive”; for `CCN1CCc2nc(N)oc2CC1`, “inactive”. For `C[n+]1cc2c3c(ccc2c2ccc4cc5c(cc4c21)OCO5)OCO3` the value was “inactive”. In the case of `COc1cc2nc(N3CCN(C(=O)C4COc5ccccc5O4)CC3)nc(N)c2cc1OC` (stereo not given), the Potency result is “inactive”. Next, `COc1ccc(NC(=O)CSc2nc3c(oc4ccccc43)c(=O)n2Cc2ccco2)cc1Cl`: “inactive”; `COCCNC(=S)N/N=C(\C)c1ccccc1O`: “inactive”; `CCC(=O)N1CCN(c2ccc(NC(=O)c3ccc([N+](=O)[O-])o3)cc2Cl)CC1`: “inactive”. For `Cc1ccc(/C=[N+](\[O-])c2ccc(N(C)C)cc2)c2nsnc12` the value was “inactive”; for `CNc1nc(N2CCCN(C)CC2)nc2cc(OC)c(OC)cc12`, “inactive”; for `COc1ccc2c(C)nc(Nc3nc(-c4ccccc4)cc(=O)[nH]3)nc2c1`, “inactive”. Next, `NC(=O)c1cc[n+](CC2=C(C(=O)O)N3C(=O)[C@@H](NC(=O)[C@@H](c4ccccc4)S(=O)(=O)[O-])[C@H]3SC2)cc1`: “inactive”; `COc1cccc(N2CCN(S(=O)(=O)c3ccc(-n4cnnn4)cc3)CC2)c1`: “inactive”.

For `Ic1ccc(N2CCN(Cc3c[nH]c4ncccc34)CC2)cc1`, the Potency entry was “inactive”. Next, `COc1ccc(NC(=O)c2ccc(-c3ccc(-c4noc(C)n4)cc3C)cc2)cc1N1CCN(C)CC1`: 28.2 µM (active).

Turning to `CSc1nsc(/C=C/Nc2cccc(Cl)c2)c1C#N`, the Potency result is “inactive”. Next, `COc1ccc(C(=O)/C=C/Sc2nc3ccccc3o2)cc1`: “inactive”; `O=C(CSc1cccc2cccnc12)N1CCCC1`: “inactive”; `CCOn1c(=O)c[n+]([O-])c2ccccc21`: “inactive”.
